Measurements published in PubChem BioAssay (EPA / NIEHS).
Values joined by “and” are separate entries in the source; they are usually repeats but may differ in a detail not shown here. Equal values may be shown once. The source holds several records for some structures; these can differ, active in one and inactive in another. Active and inactive are the calls of the source. The calls were made as follows: active = hit-call score of the fitted dose curve at least 0.9, where 1 is the maximum; inactive = score below 0.9.

How the values were obtained:
[1] = read-out: Macrophage colony-stimulating factor (MCSF), CSF1 (gene 1435); assay: BSK_hDFCGF_MCSF: BioMAP Diversity Plus: hDFCGF Assay for Macrophage colony-stimulating factor (MCSF) Biomarker Activity (AID 2283060); settings: primary human foreskin fibroblasts; actives raise or lower the signal
Procedure, shortened: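 ELISA read-out of M-CSF in human dermal foreskin fibroblast cultures, 24 h after chemical dosing; gain or loss of signal fitted bidirectionally relative to DMSO baseline.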

[2] = BSK_hDFCGF_SRB: Viability Assessment in the BioMAP Diversity Plus: hDFCGF Assay (AID 2283061); settings: primary human foreskin fibroblasts;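 also: cells exposed to compound for 24 h before the read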
Procedure, shortened: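 Primary human foreskin fibroblasts; 24 h post-dose; fixed 10% TCA, stained 0.1% SRB, A560 read; total protein as overt cytotoxicity measure; curves fit bidirectionally vs DMSO control.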

[3] = read-out: TIMP metallopeptidase inhibitor 1 (TIMP1), TIMP1 (gene 7076); assay: BSK_hDFCGF_TIMP1: BioMAP Diversity Plus: hDFCGF Assay for TIMP metallopeptidase inhibitor 1 (TIMP1) Biomarker Activity (AID 2283062); settings: primary human foreskin fibroblasts; actives raise or lower the signal
Procedure, shortened: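 ELISA readout of TIMP-1 from human dermal foreskin fibroblast cultures 24 h post-dosing. Curves were fitted in both directions against DMSO baseline, with SRB total-protein staining in parallel cultures as a cytotoxicity check.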

[4] = read-out: Monokine induced gamma interferon (MIG), CXCL9 (gene 4283); assay: BSK_hDFCGF_MIG: BioMAP Diversity Plus: hDFCGF Assay for Monokine induced gamma interferon (MIG) Biomarker Activity (AID 2283063); settings: primary human foreskin fibroblasts; actives raise or lower the signal
Procedure, shortened: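 Fibroblasts (human foreskin, primary) dosed, 24 h, MIG by ELISA; fit bidirectional vs DMSO.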

[5] = read-out: Matrix Metallopeptidase 1 (MMP1), MMP1 (gene 4312); assay: BSK_hDFCGF_MMP1: BioMAP Diversity Plus: hDFCGF Assay for Matrix Metallopeptidase 1 (MMP1) Biomarker Activity (AID 2283064); settings: primary human foreskin fibroblasts; actives raise or lower the signal
Procedure, shortened: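 Primary human foreskin fibroblasts exposed to chemicals for 24 h; MMP1 measured by ELISA. Cytotoxicity tracked by SRB staining in parallel cultures; bidirectional fit relative to DMSO.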

[6] = read-out: Vascular cell adhesion molecule 1 (VCAM1), VCAM1 (gene 7412); assay: BSK_hDFCGF_VCAM1: BioMAP Diversity Plus: hDFCGF Assay for Vascular cell adhesion molecule 1 (VCAM1) Biomarker Activity (AID 2283065); settings: primary human foreskin fibroblasts; actives raise or lower the signal;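 as to AC50: VCAM-1 protein level quantified by ELISA after 24 h chemical exposure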
Procedure, shortened: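 ELISA read-out of VCAM-1 on human skin fibroblasts, 24 h post-dose; gain or loss of signal fitted bidirectionally against DMSO baseline.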

[7] = read-out: Intercellular Adhesion Molecule 1 (ICAM1), ICAM1 (gene 3383); assay: BSK_KF3CT_ICAM1: BioMAP Diversity Plus: KF3CT Assay for Intercellular Adhesion Molecule 1 (ICAM1) Biomarker Activity (AID 2283067); settings: primary human keratinocytes with fibroblasts; actives raise or lower the signal
Procedure, shortened: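 ELISA readout of ICAM-1; KF3CT human skin co-culture (keratinocytes + foreskin fibroblasts), 24 h post-dose; gain/loss fit vs DMSO baseline.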

[8] = read-out: Interferon-gamma inducible Protein 10 (IP10), CXCL10 (gene 3627); assay: BSK_KF3CT_IP10: BioMAP Diversity Plus: KF3CT Assay for Interferon-gamma inducible Protein 10 (IP10) Biomarker Activity (AID 2283068); settings: primary human keratinocytes with fibroblasts; actives raise or lower the signal
Procedure, shortened: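 ELISA read-out of IP-10 after 24 h chemical dosing of human skin primary co-culture (keratinocytes, foreskin fibroblasts). Gain or loss of signal relative to DMSO, bidirectional curve fit.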

[9] = BSK_KF3CT_SRB: Viability Assessment in the BioMAP Diversity Plus: KF3CT Assay (AID 2283069); settings: primary human keratinocytes with fibroblasts;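 also: total protein by sulforhodamine B staining as a cytotoxicity measure; read 24 h after compound addition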
Procedure, shortened: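 Human keratinocyte and foreskin fibroblast co-culture exposed to chemical for 24 h. Total protein measured in parallel cultures by 0.1% sulforhodamine B staining after 10% TCA fixation, read at 560 nm; bidirectional fit relative to DMSO.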

[10] = read-out: Interleukin-1 alpha (IL1a), IL1A (gene 3552); assay: BSK_KF3CT_IL1a: BioMAP Diversity Plus: KF3CT Assay for Interleukin-1 alpha (IL1a) Biomarker Activity (AID 2283070); settings: primary human keratinocytes with fibroblasts; actives raise or lower the signal
Procedure, shortened: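 Primary human keratinocyte plus foreskin fibroblast co-culture, dosed and measured at 24 h in 96-well plates. IL-1a level quantified by ELISA; bidirectional fit relative to DMSO.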

[11] = read-out: TIMP metallopeptidase inhibitor 2 (TIMP2), TIMP2 (gene 7077); assay: BSK_KF3CT_TIMP2: BioMAP Diversity Plus: KF3CT Assay for TIMP metallopeptidase inhibitor 2 (TIMP2) Biomarker Activity (AID 2283071); settings: primary human keratinocytes with fibroblasts; actives raise or lower the signal
Procedure, shortened: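 Cells: human keratinocytes co-cultured with foreskin fibroblasts. Treat with chemical, 24 h. Measure TIMP-2 by ELISA; fit curves bidirectionally vs DMSO baseline.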

[12] = read-out: C-C motif chemokine 2 (Homo sapiens) (UniProt P13500); assay: BSK_KF3CT_MCP1: BioMAP Diversity Plus: KF3CT Assay for Monocyte Chemoattractant Protein 1 (MCP1/CCL2) Biomarker Activity (AID 2283073); settings: primary human keratinocytes with fibroblasts; actives raise or lower the signal
Procedure, shortened: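 KF3CT skin co-culture (keratinocytes/foreskin fibroblasts), 24 h post-dose; MCP-1 by ELISA; gain/loss of signal fit bidirectionally vs DMSO baseline.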

[13] = read-out: Matrix Metallopeptidase 9 (MMP9), MMP9 (gene 4318); assay: BSK_KF3CT_MMP9: BioMAP Diversity Plus: KF3CT Assay for Matrix Metallopeptidase 9 (MMP9) Biomarker Activity (AID 2283074); settings: primary human keratinocytes with fibroblasts; actives raise or lower the signal;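 as to AC50: MMP9 protein level quantified by ELISA in the co-culture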
Procedure, shortened: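 Human keratinocyte and foreskin fibroblast co-culture exposed to chemicals for 24 h; MMP9 biomarker measured by ELISA, bidirectional fitting relative to DMSO; cytotoxicity tracked by SRB total protein staining in parallel cultures.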

[14] = read-out: urokinase plasminogen activator (uPA), PLAU (gene 5328); assay: BSK_KF3CT_uPA: BioMAP Diversity Plus: KF3CT Assay for urokinase plasminogen activator (uPA) Biomarker Activity (AID 2283075); settings: primary human keratinocytes with fibroblasts; actives raise or lower the signal
Procedure, shortened: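 Primary human keratinocyte/foreskin fibroblast co-culture exposed to chemical; uPA measured by ELISA at 24 h. Bidirectional fit versus DMSO, with parallel SRB total-protein staining for cytotoxicity.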

CD40, CD40 (gene 958) = assay: BSK_LPS_CD40: BioMAP Diversity Plus: LPS Assay for CD40 Biomarker Activity (AID 2283076); settings: primary human HUVEC with PBMC; actives raise or lower the signal
Procedure, shortened: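 ELISA readout of CD40 in HUVEC/PBMC co-culture (BSK_LPS system), 24 h post-dosing; bidirectional curve fit, DMSO baseline; parallel SRB total-protein staining for cytotoxicity.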

[15] = read-out: E-selectin (Homo sapiens) (UniProt P16581); assay: BSK_LPS_Eselectin: BioMAP Diversity Plus: LPS Assay for Eselectin Biomarker Activity (AID 2283077); settings: primary human HUVEC with PBMC; actives raise or lower the signal
Procedure, shortened: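 ELISA readout of E-selectin, 24 h post-dose, HUVEC + PBMC co-culture (LPS system). Gain or loss of signal vs DMSO baseline, bidirectional fit.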

[16] = read-out: Interleukin-8 (IL8), CXCL8 (gene 3576); assay: BSK_LPS_IL8: BioMAP Diversity Plus: LPS Assay for Interleukin-8 (IL8) Biomarker Activity (AID 2283078); settings: primary human HUVEC with PBMC; actives raise or lower the signal
Procedure, shortened: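 HUVEC + PBMC co-culture, LPS-activated; test chemicals dosed, IL-8 read by ELISA at 24 h. Bidirectional curve fit vs DMSO baseline (gain or loss of signal).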

[17] = BSK_LPS_SRB: Viability Assessment in the BioMAP Diversity Plus: LPS Assay (AID 2283079); settings: primary human HUVEC with PBMC;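 also: total protein by sulforhodamine B absorbance as a cytotoxicity measure; measured one day after compound addition; fitted in both directions against DMSO so loss or gain of signal counts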
Procedure, shortened: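 HUVEC + PBMC co-culture, LPS-stimulated; compound 24 h. 10% TCA fix, 0.1% SRB stain, A560. Bidirectional fit vs DMSO.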

[18] = read-out: Transforming growth factor beta 1 (TGFb1), TGFB1 (gene 7040); assay: BSK_KF3CT_TGFb1: BioMAP Diversity Plus: KF3CT Assay for Transforming growth factor beta 1 (TGFb1) Biomarker Activity (AID 2283072); settings: primary human keratinocytes with fibroblasts; actives raise or lower the signal
Procedure, shortened: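 Primary human skin cells (keratinocytes, foreskin fibroblasts) were co-cultured, exposed to test chemical and sampled at 24 h. TGF-b1 levels were measured by ELISA and fitted bidirectionally relative to DMSO.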

Measured: AC50

Sequence of E-selectin (Homo sapiens) (P16581 whole entry, looked up): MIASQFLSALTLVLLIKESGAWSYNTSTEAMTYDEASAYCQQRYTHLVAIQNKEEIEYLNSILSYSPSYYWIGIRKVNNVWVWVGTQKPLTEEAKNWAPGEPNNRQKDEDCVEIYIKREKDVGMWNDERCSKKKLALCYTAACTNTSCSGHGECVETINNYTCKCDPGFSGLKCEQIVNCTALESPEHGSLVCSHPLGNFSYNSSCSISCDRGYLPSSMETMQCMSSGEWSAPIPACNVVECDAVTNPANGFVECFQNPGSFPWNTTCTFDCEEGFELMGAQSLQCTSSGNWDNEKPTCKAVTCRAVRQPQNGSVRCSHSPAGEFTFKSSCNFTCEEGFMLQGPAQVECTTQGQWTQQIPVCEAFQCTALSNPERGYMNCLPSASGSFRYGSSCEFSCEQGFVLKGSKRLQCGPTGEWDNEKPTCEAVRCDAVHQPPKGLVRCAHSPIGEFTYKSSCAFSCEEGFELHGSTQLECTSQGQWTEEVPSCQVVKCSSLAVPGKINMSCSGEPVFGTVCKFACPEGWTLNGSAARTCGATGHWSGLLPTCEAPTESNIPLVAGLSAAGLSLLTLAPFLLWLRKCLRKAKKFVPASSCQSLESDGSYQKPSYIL

O=S(=O)(OCC(F)(F)F)C(F)(F)C(F)(F)C(F)(F)C(F)(F)F
active: [14] 9.13 µM | CD40, CD40 (gene 958) 24.3 µM | [15] 41.4 µM
inactive: [1] | [2] | [3] | [4] | [5] | [6] | [7] | [8] | [9] | [10] | [11] | [12] | [13] | [14] | CD40, CD40 (gene 958) | [15] | [16] | [17]

Cc1cnccn1
inactive: [1] | [2] | [3] | [4] | [5] | [6] | [7] | [8] | [9] | [11] | [18] | [12] | [13] | [14] | CD40, CD40 (gene 958) | [15] | [16] | [17]

O=S(=O)(O)CCC(F)(F)C(F)(F)C(F)(F)C(F)(F)F
inactive: [1] | [2] | [3] | [4] | [5] | [6] | [7] | [8] | [9] | [11] | [12] | [13] | [14] | CD40, CD40 (gene 958) | [15] | [16] | [17]

NC(=O)C(F)(F)C(F)(F)C(F)(F)C(F)(F)C(F)(F)C(F)(F)C(F)(F)F
inactive: [1] | [2] | [3] | [4] | [5] | [6] | [7] | [8] | [9] | [10] | [11] | [12] | [13] | [14] | CD40, CD40 (gene 958) | [15] | [16] | [17]

Cc1ccc(S(=O)(=O)C(I)I)cc1
inactive: [18]
active: [1] 2.36 µM | [2] 2.63 µM | [3] 1.62 µM | [4] 2.68 µM | [5] 2.22 µM | [6] 942 nM | [7] 3.07 µM | [8] 7.09 µM | [9] 5.19 µM | [11] 2.35 µM | [12] 2.71 µM | [13] 5.24 µM | [14] 6.22 µM | CD40, CD40 (gene 958) 2.38 µM | [15] 3.3 µM | [16] 4.27 µM | [17] 5.31 µM

C=CC(=O)OCC(F)(F)C(F)(F)C(F)(F)C(F)(F)C(F)(F)C(F)(F)C(F)(F)C(F)F
active: [1] 28.8 µM and 30 µM | [4] 26.9 µM and 30 µM | [6] 17 µM and 17.5 µM | [12] 30 µM | CD40, CD40 (gene 958) 24 µM
inactive: [2] | [3] | [5] | [7] | [8] | [9] | [11] | [12] | [13] | [14] | CD40, CD40 (gene 958) | [15] | [16] | [17]
